{"source": "PubChem BioAssay (NCATS)", "note": "Active and inactive are the calls of the source. Calls follow the shape of the full dose curve.", "data": [{"assay": "Cell Proliferation Assay Versus the ED40515 IL2 Dependent ATL cell lines (AID 1053195)", "conditions": "ED40515 IL2-dependent ATL cells", "from_the_text": "Adult T-cell leukemia (ATL) develops in individuals infected with human T-cell lymphotropic virus-1 (HTLV-1). Clinically, ATL is subclassified into four subtypes: smoldering, chronic, lymphomatous, and acute. Two autocrine loops (IL-2/IL-2Ralpha and IL-15/IL-15Ralpha) and one paracrine stimulation loop that involves IL-9 expression by ATL cells and IL-9Ralpha expression on monocytes are required to maintain viability and proliferation in the smoldering and chronic forms of the disease. These assays examined the differential response profiles for the MIPE library of approved and investigational drugs versus an IL2 dependent and independent matched ATL cell line, with the current submission examining the differential response profiles for drugs on an IL2 dependent matched ATL cell line.\nPlate log growing ED40515 +IL2 cells: 1000cells/ well in 5uL phenol red free RPMI +5% FBS +1x p/s, Glutamine using 1536 well white griener tissue culture plates and multidrop cassette acoustic dispensing Columns 1 and 3 DMSO Columns 2 and 4, 9.2 uM Bortezomib Incubate 48 hours for celltiter glo 37C with 5%CO2 and 95% humidity with low evaporation lids Dispense 3 uL per well of cell titer glo with multidrop Incubate for 15 minutes at RT Read on VL/2 using Luminesence Wheel (Filter A)", "values": [{"smiles": "CN(C)CCN(C)CCc1ccc(Cl)c(Cl)c1", "Potency": "16.6 µM (active)"}, {"smiles": "C[C@@H]1[C@@H](CC(C[C@H]2O[C@@H]3O[C@]4(C)CC[C@@H]5[C@H](C)CC[C@@H]([C@H]2C)[C@@]35OO4)C[S+](=O)([O-])c2ccc(COC(=O)N(C)C)cc2)O[C@@H]2O[C@]3(C)CC[C@H]4[C@H](C)CC[C@@H]1[C@@]24OO3", "note": "(stereo not given in full)", "Potency": "0.0166 µM (active)"}, {"smiles": "CNC(=O)N1N=C(c2ccc(N)cc2)c2cc3c(cc2CC1C)OCO3", "note": "(stereo not given)", "Potency": "14.8 µM (active)"}, {"smiles": "O=C(O)C(=O)c1cn(Cc2ccccc2)c2ccc(-c3ccc(OC(F)(F)F)cc3)cc12", "Potency": "20.9 µM (active)"}, {"smiles": "C[C@@H]1[C@@H](C(=O)C[C@H]2O[C@@H]3O[C@]4(C)CC[C@@H]5[C@H](C)CC[C@@H]([C@H]2C)[C@@]35OO4)O[C@@H]2O[C@]3(C)CC[C@H]4[C@H](C)CC[C@@H]1[C@@]24OO3", "Potency": "0.0066 µM (active)"}, {"smiles": "CCCCC/C=C\\C/C=C\\C/C=C\\C/C=C\\CCCC(=O)NC1CC1", "Potency": "16.6 µM (active)"}, {"smiles": "C[C@]12CCC(=O)C(O)=C1CC[C@@H]1[C@@H]2CC[C@]2(C)C(=O)CC[C@@H]12", "Potency": "0.059 µM (active)"}, {"smiles": "Cc1cc(SCc2sc(-c3ccc(C(F)(F)F)c(F)c3)nc2C)ccc1OCC(=O)O", "Potency": "18.7 µM (active)"}, {"smiles": "CC(C)n1c(C=C[C@H](O)C[C@H](O)CC(=O)O)c(-c2ccc(F)cc2)c2ccccc21", "Potency": "0.209 µM (active)"}, {"smiles": "CC(O)(CS(=O)(=O)c1ccc(F)cc1)C(=O)Nc1ccc(C#N)c(C(F)(F)F)c1", "note": "(stereo not given)", "Potency": "14.8 µM (active)"}, {"smiles": "CNC(=O)c1ccc(N2C(=S)N(c3ccc(C#N)c(C(F)(F)F)c3)C(=O)C23CCC3)cc1F", "Potency": "20.9 µM (active)"}, {"smiles": "COC1(CS(=O)c2ccccc2)CCN(CCc2c[nH]c3ccc(F)cc23)CC1", "note": "(stereo not given)", "Potency": "23.5 µM (active)"}, {"smiles": "O=c1c(O)c(-c2ccc(O)c(O)c2)oc2cc(O)cc(O)c12", "Potency": "16.6 µM (active)"}, {"smiles": "CC1=C2C[C@@H]3[C@@H](CC=C4C[C@@H](O)CC[C@@]43C)[C@@H]2CC[C@]12O[C@H]1C[C@H](C)CN[C@H]1[C@H]2C", "Potency": "16.6 µM (active)"}, {"smiles": "Cn1cc(C2=C(c3cn(C4CCN(Cc5ccccn5)CC4)c4ccccc34)C(=O)NC2=O)c2ccccc21", "Potency": "14.8 µM (active)"}]}]}
